Experimental findings from PubChem BioAssay (EPA / NIEHS) are described below.

Experiment [1] in a line: TOX21_p53_BLA_p2_viability: Viability Assessment in the Tox21 HCT-116 p53 Agonism Beta-lactamase Assay, Phase 2 (AID 2283591).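 Also: compound exposure lasted 16 h at 37 °C; actives lower the ATP signal meaning cytotoxicity.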 In short, it runs like this: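 HCT116 p53-bla cells, 4000/well, dosed after 5 h plating (217-fold dilution of DMSO stocks) and incubated 16 h at 37C. Viability taken as cellular ATP by CellTiter-Glo luminescence after 30 min RT; signal loss marks cytotoxicity.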

Experiment [2] addresses Cellular tumor antigen p53 (Homo sapiens) (UniProt P04637). The experiment in a line: TOX21_p53_BLA_p2_ratio: Tox21 HCT-116 p53 Agonism Beta-lactamase Assay, Ratio, Phase 2 (AID 2283592). In outline:
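Read-out is the blue/green (460/530 nm, 405 nm excitation) ratio after 2 h CCF4-AM loading, fitted as gain versus DMSO. Compounds, pinned at 217-fold dilution from DMSO stocks, stayed 16 h on HCT-116 beta-lactamase reporter cells seeded 5 h earlier.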

Experiment [3] is described as follows: TOX21_p53_BLA_p3_viability: Viability Assessment in the Tox21 HCT-116 p53 Agonism Beta-lactamase Assay, Phase 3 (AID 2283593).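 Also: cells exposed to compound for 16 h before reading.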 In short, it runs like this:
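HCT116 cells, 4000/well, dosed 5 h after plating by pin transfer (217-fold dilution from DMSO stock) and incubated 16 h at 37C, 5% CO2. Viability read as ATP luminescence with CellTiter-Glo after 30 min at room temperature.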

The target in experiment [4] is Cellular tumor antigen p53 (Homo sapiens) (UniProt P04637). The experiment in a line: TOX21_p53_BLA_p3_ratio: Tox21 HCT-116 p53 Agonism Beta-lactamase Assay, Ratio, Phase 3 (AID 2283596). In short, it runs like this:
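Cells were seeded at 4000/well, rested 5 h at 37C, then dosed with DMSO compound solutions (217-fold dilution) for 16 h. CCF4-AM substrate was loaded for 2 h at room temperature, and the 460/530 nm emission ratio was fitted for gain of signal versus DMSO.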

Experiment [5] in a line: TOX21_p53_BLA_p4_viability: Viability Assessment in the Tox21 HCT-116 p53 Agonism Beta-lactamase Assay, Phase 4 (AID 2283597).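 Also: hits lower the luminescence signal meaning cytotoxicity.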 In short, it runs like this:
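Cytotoxicity as reduced cellular ATP (CellTiter-Glo luminescence, 30 min room temperature), measured in the same wells following the CCF4 FRET p53 reading. Human HCT-116 cells received compounds in DMSO (217-fold dilution) for 16 h.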

Experiment [6] has as its target Cellular tumor antigen p53 (Homo sapiens) (UniProt P04637). The experiment in a line: TOX21_p53_BLA_p5_ratio: Tox21 HCT-116 p53 Agonism Beta-lactamase Assay, Ratio, Phase 5 (AID 2283599). In outline: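 HCT-116 p53-bla cells (4000/well) plated 5 h, dosed with compound (217-fold DMSO dilution) for 16 h at 37 C; CCF4-AM substrate 2 h at room temperature. Activity is the 460/530 nm emission ratio (405 nm excitation), fitted in gain-of-signal direction versus DMSO.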

Experiment [7] can be described thus: TOX21_p53_BLA_p5_viability: Viability Assessment in the Tox21 HCT-116 p53 Agonism Beta-lactamase Assay, Phase 5 (AID 2283600). In outline: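 Viability came from CellTiter-Glo ATP luminescence, read after 30 min at room temperature. Before this, HCT-116 p53-bla cells (4000/well) had 16 hours of compound exposure at 37C, with DMSO stocks diluted 217-fold on transfer.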

Experiment [8] addresses Cellular tumor antigen p53 (Homo sapiens) (UniProt P04637). As to the kind of experiment: TOX21_p53_BLA_p4_ratio: Tox21 HCT-116 p53 Agonism Beta-lactamase Assay, Ratio, Phase 4 (AID 2283601). In short, it runs like this:
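HCT-116 p53 beta-lactamase reporter cells (4000/well) preincubated 5 h, then compound (217-fold dilution of DMSO stock) for 16 h at 37C. CCF4-AM substrate added 2 h at room temperature; 460/530 nm emission ratio fitted upward versus DMSO.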

Inconclusive results are not listed. Active and inactive are the calls of the source. The calls were made as follows: active = hit-call score of the fitted dose curve at least 0.9, where 1 is the maximum; inconclusive = response in the unintended direction; inactive = score below 0.9.

Cellular tumor antigen p53 (Homo sapiens), sequence (P04637 whole entry, looked up): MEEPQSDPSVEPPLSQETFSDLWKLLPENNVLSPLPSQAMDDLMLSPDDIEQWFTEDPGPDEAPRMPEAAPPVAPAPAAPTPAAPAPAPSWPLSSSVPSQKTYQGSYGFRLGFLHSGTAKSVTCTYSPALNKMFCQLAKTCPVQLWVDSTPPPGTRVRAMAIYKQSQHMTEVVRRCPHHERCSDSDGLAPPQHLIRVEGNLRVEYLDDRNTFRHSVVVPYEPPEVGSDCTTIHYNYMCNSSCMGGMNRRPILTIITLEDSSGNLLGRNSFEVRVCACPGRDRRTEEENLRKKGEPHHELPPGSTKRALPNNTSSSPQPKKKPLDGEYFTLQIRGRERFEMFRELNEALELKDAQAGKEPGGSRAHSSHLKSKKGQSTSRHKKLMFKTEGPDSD

Turning to `CC(S)C(=O)NCC(=O)O` (stereo unspecified), the call in experiment [1], in experiment [2], in experiment [3], in experiment [4], in experiment [5] and in experiment [6] was inactive. Also, the molecule was called inactive in experiment [7].
In the case of `CC(CNC1CCCCC1)OC(=O)c1ccccc1` (stereo unspecified), the result in experiment [1], in experiment [2], in experiment [3], in experiment [4], in experiment [5] and in experiment [6] was inactive. Besides, the molecule was called inactive in experiment [7].
`CCCCCCCCCCCC(=O)N(CCO)CCO`: the call in experiment [1], in experiment [2], in experiment [3], in experiment [4], in experiment [5] and in experiment [6] was inactive. The molecule was classed as inactive in experiment [7].
Take `O=C1CCCCO1`: the molecule was classed as inactive in experiment [1], in experiment [2], in experiment [3], in experiment [4], in experiment [5] and in experiment [6]. Besides, the call in experiment [7] was inactive.
What is called AC50 is the concentration at which the activity in the assay is half-maximal. Take `Cc1cc(O)c(C(C)(C)C)cc1Sc1cc(C(C)(C)C)c(O)cc1C`: the AC50 in experiment [1] was 13.2 µM (active); in experiment [2], 37.9 µM (active); in experiment [3], 20 µM (active); in experiment [4] it was 33.4 µM (active); in experiment [5], 14.3 µM (active); in experiment [6], 40.9 µM (active). In addition, in experiment [7], the AC50 is 18.1 µM (active).
With `CCCOC(C(=O)OC1CCN(C)CC1)(c1ccccc1)c1ccccc1`, the molecule was classed as inactive in experiment [1], in experiment [2], in experiment [3], in experiment [4], in experiment [5] and in experiment [6]. In experiment [7], the molecule was called inactive.
Take `Cc1ccsc1C(=CCCN1CCC[C@@H](C(=O)O)C1)c1sccc1C`: the result in experiment [1], in experiment [2], in experiment [3], in experiment [4], in experiment [5] and in experiment [6] was inactive. The molecule was classed as inactive in experiment [7].
Turning to `CCCCOCCOCCOCCCC`, the result in experiment [1], in experiment [2], in experiment [3], in experiment [4], in experiment [5] and in experiment [6] was inactive. The result in experiment [7] was inactive.
Regarding `CC(C)=CCC/C(C)=C/CC/C(C)=C/CC/C(C)=C/CC1=C(C)C(=O)c2ccccc2C1=O`, the result in experiment [1], in experiment [2], in experiment [3], in experiment [4], in experiment [5] and in experiment [6] was inactive. The molecule was called inactive in experiment [7].
`CCC(=O)c1ccc(O)cc1`: the outcome in experiment [1], in experiment [2], in experiment [3], in experiment [4], in experiment [5] and in experiment [6] was inactive. The call in experiment [7] was inactive.
Turning to `Cc1cc(O)c2c(c1)O[C@@]1(C)CC[C@H]3C(C)(C)CCCC34CO[C@@H]2[C@H]41` (stereo partly specified), the AC50 was 31 µM (active) in experiment [1]; 44.2 µM (active) in experiment [2]; 34.3 µM (active) in experiment [3]; 43.7 µM (active) in experiment [4]; 29.6 µM (active) in experiment [5]; 30.6 µM (active) in experiment [6]. Moreover, the AC50 in experiment [7] is 20.8 µM (active); in experiment [8] it was 43.4 µM (active).
For `C=CC[C@@H]1/C=C(\C)C[C@H](C)C[C@H](OC)[C@H]2O[C@@](O)(C(=O)C(=O)N3CCCC[C@H]3C(=O)O[C@H](/C(C)=C/[C@@H]3CC[C@@H](O)[C@H](OC)C3)[C@H](C)[C@@H](O)CC1=O)[C@H](C)C[C@@H]2OC`, the AC50 was 36.5 µM (active) in experiment [1], 35.9 µM (active) in experiment [5], 36.8 µM (active) in experiment [6] and 40.5 µM (active) in experiment [7]. Further, the result in experiment [2], in experiment [3], in experiment [4] and in experiment [8] was inactive.
As to `COc1ccc2c(c1)OC(C)(C)C(c1ccccc1)C2c1ccc(OCCN2CCCC2)cc1` (stereo unspecified), the call in experiment [1] and in experiment [2] was inactive. Besides, the AC50 was 35.3 µM (active) in experiment [3]; 43.8 µM (active) in experiment [4]; 43.5 µM (active) in experiment [5]; 36.7 µM (active) in experiment [6]; 33.5 µM (active) in experiment [7].
Take `Cc1cc2c(C(C)C)c(O)c(O)c(C=O)c2c(O)c1-c1c(C)cc2c(C(C)C)c(O)c(O)c(C=O)c2c1O`: the AC50 in experiment [1] was 10 µM (active); in experiment [2] it was 30.1 µM (active); in experiment [3], 6.89 µM (active); in experiment [4], 29.9 µM (active); in experiment [5], 10 µM (active); in experiment [6], 35 µM (active). Further, the AC50 in experiment [7] is 10.2 µM (active); in experiment [8] it was 33.2 µM (active).
For the molecule `CC(C)=CCC1C(=O)N(c2ccccc2)N(c2ccccc2)C1=O`, the concentration at half-maximal activity (AC50) in experiment [1] was 32.6 µM (active); in experiment [2], 7.19 µM (active); in experiment [3] it was 34.3 µM (active); in experiment [4], 10.2 µM (active); in experiment [5] it was 33.5 µM (active); in experiment [6] it was 7.67 µM (active). Further, the AC50 in experiment [7] is 42.1 µM (active). The outcome in experiment [8] was inactive.
Consider `CCOC(=O)Nc1ccc(NCc2ccc(F)cc2)nc1N`, for which the molecule was classed as inactive in experiment [1], in experiment [2], in experiment [3], in experiment [4], in experiment [5] and in experiment [6]. Further, the outcome in experiment [7] and in experiment [8] was inactive.
Regarding `O=C1c2c(O)ccc([N+](=O)[O-])c2C(=O)c2c([N+](=O)[O-])ccc(O)c21`, the AC50 is 7.2 µM (active) in experiment [1]; 25.4 µM (active) in experiment [2]; 9.74 µM (active) in experiment [3]; 28.7 µM (active) in experiment [4]; 11.7 µM (active) in experiment [5]; 30.2 µM (active) in experiment [6]. In addition, the results for the AC50 in experiment [7] and in experiment [8] were 9.58 µM (active) and 20.7 µM (active), respectively.
In the case of `CC(C)(C)CC(C)(C)c1ccccc1O`, the AC50 in experiment [1] is 74.6 µM (active); in experiment [2], 75.3 µM (active); in experiment [3] it was 68.9 µM (active); in experiment [4], 77.8 µM (active); in experiment [5], 65.9 µM (active); in experiment [6], 81.5 µM (active). Moreover, the figures for the AC50 in experiment [7] and in experiment [8] were 68 µM (active) and 81.7 µM (active), respectively.
As for `C=CCN1C(=O)C(CC(C)C)NC1=S` (stereo unspecified), the molecule was classed as inactive in experiment [1], in experiment [2], in experiment [3], in experiment [4], in experiment [5] and in experiment [6]. The molecule was called inactive in experiment [7] and in experiment [8].
Consider `O=S(=O)(O)CC(S)CS` (stereo unspecified), for which the molecule was called inactive in experiment [1], in experiment [2], in experiment [3], in experiment [4], in experiment [5] and in experiment [6]. The outcome in experiment [7] and in experiment [8] was inactive.
On to `NC1(c2ccc(-c3nc4ccn5c(=O)[nH]nc5c4cc3-c3ccccc3)cc2)CCC1`, for which the molecule was called inactive in experiment [1], in experiment [2], in experiment [3], in experiment [4], in experiment [6] and in experiment [7]. Besides, the outcome in experiment [8] was inactive. For the same molecule, the AC50 in experiment [5] is 8.62 µM (active).
As to `C[N+]1(CC2COC(c3ccccc3)(C3CCCCC3)O2)CCCCC1` (stereo unspecified), the result in experiment [1], in experiment [2], in experiment [3], in experiment [4], in experiment [5] and in experiment [6] was inactive. For the same molecule, the result in experiment [7] and in experiment [8] was inactive.
As for `Oc1c(Br)cc(Br)c2cccnc12`, the outcome in experiment [1], in experiment [3], in experiment [4], in experiment [6], in experiment [7] and in experiment [8] was inactive. The AC50 in experiment [2] was 5.02 µM (active); in experiment [5], 7.62 µM (active).
Consider `Cc1ccc2c(Cl)cc(Cl)c(O)c2n1`, for which the AC50 was 7.81 µM (active) in experiment [1]; 12.2 µM (active) in experiment [3]; 13.7 µM (active) in experiment [5]; 25.9 µM (active) in experiment [6]; 33.1 µM (active) in experiment [8]. The result in experiment [2], in experiment [4] and in experiment [7] was inactive.
